TDP-43 yeast inh = qHTS of TDP-43 Inhibitors; 410,000 tested, 1.8% active; Potency, µM (doses to about 46.1 µM), for inactives: top-dose growth rescue (activation), actives largely listed as activators; TDP-43 expressing yeast growth rescue, BacTiter-Glo, 24 h; note: % of control where 0% means no effect; nearly all actives have a fitted effect of over 50% in size
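Galactose-induced TDP-43 yeast, OD600=0.02, compound pinned; 24 hr, 30 deg C; BacTiter-Glo luminescence for growth. Inhibitors of TDP-43 toxicity read as activators.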
Abeta yeast res = qHTS for compounds that reverse cellular toxicity of Amyloid beta (A-beta) peptide in yeast: Primary Screen; yeast expressing A-beta42, growth rescue, OD600, 48 h; response scale: 0% DMSO, 100% iron-clioquinol control; 410,000 tested, 0.063% active; Potency, µM (doses to about 46.1 µM), hits mostly activators; note: nearly all actives have a fitted effect of over 55% in size
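Yeast growth medium received pinned compounds, then yeast cells expressing toxic A-beta were added; plates incubated at 30 C for 48 hr. Growth read as absorbance at 600 nm, normalized to DMSO and equimolar FeCl3 plus clioquinol controls.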
FUS suppressor = qHTS for Suppressors of FUS Proteinopathy: Primary screen using FUS-linked yeast assay. S. cerevisiae FUS-expressing, growth rescue, OD600, 24 h. Potency, µM (top dose mostly 76.6 µM), actives largely listed as activators. 390,000 tested, 0.24% active. AID 1347120, 2019;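 note: plate controls were DMSO vehicle for no effect and reference control for full effect; nearly all actives have a fitted effect of over 55% in size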
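Read-out: OD at 600 nm after 24hr at 30C, reporting rescue of FUS-induced yeast toxicity. Cells at OD 0.005 in galactose (2%) minimal medium; compounds tested in a dilution series; CP55940 titration from 92uM final as control.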
aSyn yeast inh = qHTS of alpha-syn Inhibitors; Yeast expressing alpha-synuclein, growth rescue, BacTiter-Glo, 24 h; Potency, µM (doses to about 46.1 µM), inactives show top-dose growth rescue (activation), hits mostly activators; 370,000 tested, 0.14% active; AID 652106, 2013; note: % of control where 0% means no effect; nearly all actives have a fitted effect of over 65% in size
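Screening used galactose-induced yeast with toxic alpha-synuclein levels, exposed to compound for 24 hr at 30 deg C. Cell growth, read with BacTiter-Glo luminescence, gave the measured signal.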
ClpP mod = qHTS Assay for Activators of ClpP; purified B. subtilis ClpP, FRET peptide cleavage, 20 min; Potency, µM (doses to about 57.5 µM), inactives show at the top dose activity change, negative = active; 340,000 tested, 1.9% active; AID 651965, 2013; active = well fitted falling curve with a large enough effect; inconclusive = small, poorly fitted or top-dose-only effect; inactive = no such curve, though single readings can be large or run the other way; note: the source files actives as falling curves though it sought activators and does not explain the sign; nearly all actives have a fitted effect of over 65% in size
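FRET quenching reversal measured ClpP activation: 10 microg/mL B. subtilis ClpP at pH 8 with the FRET-FV decapeptide, read at 430 nm after 320 nm excitation. The 20-min minus 0-min signal was scaled between DMSO/no-enzyme wells and ADEP (5.8 microM final).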
MmCpn inh = Inhibitors of TCP-1 ring complex (TRiC) of Methanococcus maripaludis (MmCpn): qHTS; Chaperonin Mm-Cpn (Methanococcus maripaludis); 330,000 tested, 0.031% active; AID 504842, 2011; purified Mm-Cpn ATPase, ADP Transcreener TR-FRET; Potency, µM (highest dose often 76.9 µM), inactives show top-dose activity, negative = inhibition, most hits filed as inhibitors; note: % is set by controls: 0 for no effect and ±100 for the full control effect; nearly all actives have a fitted effect of over 80% in size
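ATPase turnover read by TR-FRET ADP competition (Eu cryptate antibody/ADP-d2, 665/590 nm): 10uM ATP final, 25nM Mm-CPN final, 30 min 37degC after 10-min compound preincubation, pH 7.4 Tris/KCl/MgCl2/DTT buffer.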
* hit, by the source's call; i = inactive; ? = inconclusive; . = no result given; ! = not confirmed by another sample; [ ] = another dose, or the depositor's remark. The list is not random: actives were taken first. Their share in the collection is about 3.6%. Unless noted, calls come from the whole dose curve; as a rule, active = well fitted curve in the direction sought with a large enough effect; inconclusive = small, poorly fitted or top-dose-only effect, or another doubt; inactive = no such curve, though single readings can be large; an effect the other way counts as inactive or inconclusive. Potency is the fitted concentration of half-maximal effect.

SMILES	TDP-43 yeast inh	Abeta yeast res	FUS suppressor	aSyn yeast inh	ClpP mod	MmCpn inh
COC(=O)c1cc2oc3ccccc3c2n1CC(=O)N1CCCc2ccccc21	17.1%	i	i	0.5%	8.91µM*	-1.5%
COc1ccc(NC(=O)/C=C/C(=O)O)cc1Cl	-9.9%	i	i	?	-1.2%	6.31µM*
N#C/C(=C\c1ccccc1)C(=O)NC1CC1	?	?	i	9.0%	-1.3%	0.8%
Cc1cc(C)cc(Cn2ncc(Cl)c(Cl)c2=O)c1	17.8µM*	i	.	1.4%	-1.5%	-10.2%
CCC(Oc1ccc(F)cc1)C(=O)Nc1nc2c(s1)CCCC2 (stereo not given)	11.2µM*	?	i	.	0.5%	.
COc1ccc(N2CCN(S(=O)(=O)CCNC(=O)COc3ccccc3)CC2)cc1	-14.1%	i	i	-12.2%	17.8µM*	0.4%
O=C(CCC1N=C2c3ccccc3N=C(SCc3cccc(F)c3)N2C1=O)NCCc1ccccc1 (stereo not given)	18.2%	i	i	.	-3.2%	.
Cc1ccc(-c2ccc(CCC(=O)O)n2C(C)C)cc1	35.5µM*	i	i	1.8%	4.8%	-1.1%
COc1ccc(-c2[nH]c(-c3ccccc3)nc2SCC(=O)NC2CCCC2)cc1	21.9%	?	i	2.5%	22.4µM*!	0.1%
O=C1CC(c2cccc([N+](=O)[O-])c2)c2c(ccc3ccccc23)N1 (stereo not given)	-8.3%	i	i	4.3%	1.8%	1.8%
CC(C)c1ccc(Nc2ncnc3onc(-c4ccc(F)cc4)c23)cc1	15.1%	i	?	.	22.4µM*	.
COc1ccc(S(=O)(=O)N2CCN(C(=O)CNC(=O)c3ccc4c(c3)OCO4)CC2)cc1	6.4%	i	i	-0.4%	28.2µM*	1.5%
CCN(CC)CCCNC(=O)c1ccc2c(c1)NC(=O)C(CS(=O)(=O)Cc1cccc(Br)c1)N2 (stereo not given)	-16.3%	i	?	.	3.55µM*	.
Clc1ccc(-c2noc(CSc3nnc(-c4ccncc4)n3-c3ccccc3)n2)cc1	-0.9%	i	?	10.2%	-1.9%	-0.5%
CNC(=S)/N=C/NOCc1ccc(Cl)cc1Cl	10µM*	i	i	-21.1%	.	-1.5%
c1ccc(Nc2nc(-c3ccccc3)c(-c3ccccc3)s2)cc1	.	.	.	-1.9%	4.1%	.
COc1cc2nc(C)sc2cc1SC	20µM*	i	?	-1.5%	-15.7%	-2.5%
CN(C)CCNc1cc(N2CCN(C)CC2)ncn1	.	.	.	7.5%	-5.2%	.
COc1ccc(OC)c(S(=O)(=O)NCCc2csc(-c3cccc(F)c3)n2)c1	?	i	?	.	-7.0%	.
C[C@@H]1C(=O)N2N=Cc3ccccc3[C@H]2N2N=Cc3ccccc3[C@@H]12	.	.	i	.	.	.
COP(=O)(O)C(Cc1ccccc1)NC(=O)OCc1ccccc1 (stereo not given)	.	.	i	.	.	.
COC(=O)c1cc(Cc2ccc(N)c(C(=O)OC)c2)ccc1N	?	i	i	-0.1%	28.2µM*	-0.7%
Cc1ccc(S(=O)(=O)N2c3ccccc3C[C@H]2CC=C(c2ccccc2)c2ccccc2)cc1	.	.	i	.	.	.
CCOC(=O)c1sc(C)c2c1NC(C)(c1ccccc1)NC2=O (stereo not given)	1.2%	i	i	-8.4%	31.6µM*	-20.4%
CCN(C(=O)CSc1nc(-c2ccc(C(C)C)cc2)no1)c1ccccc1	24.8%	i	i	.	-5.4%	.
SMILES	TDP-43 yeast inh	Abeta yeast res	FUS suppressor	aSyn yeast inh	ClpP mod	MmCpn inh
Cc1ccc(CNC(=O)c2ccc(CN3CC(=O)N4CCCCC4C3=O)cc2)cc1 (stereo not given)	14.6%	i	i	.	-2.0%	.
Cc1ccc(-c2csc3ncnc(-n4cnc5ccccc54)c23)cc1	?	i	i	6.4%	28.2µM*	-3.5%
COc1cc(NC(=O)c2cc3cccc(OC)c3o2)cc(C(=O)Nc2cccc(C(F)(F)F)c2)c1	23.1%	i	i	0.9%	25.1µM*	-14.6%
CN(C)c1nc(F)c(F)c(S(=O)(=O)c2ccccc2)c1F	14.1µM*	i	i	1.9%	0.2%	-0.7%
Cc1ccc(-c2nc3cccnc3o2)cc1NC(=O)COc1ccc(C(C)(C)C)cc1	?	i	31.6µM*	-10.9%	28.2µM*	0.3%
CC(=O)Nc1ccc(NC(=O)C2Cc3c(-c4cccc(C(C)=O)c4)ccnc3O2)cc1 (stereo not given)	20.7%	i	i	-3.9%	0.8%	.
CCOc1cc(CNC(=O)Cn2c(=O)c3cccn3c3ccc(F)cc32)cc(OCC)c1OCC	-32.7%	i	i	.	10.9%	.
C/C(=N\Nc1ccc([N+](=O)[O-])cc1)c1ccc(O)cc1	23.6%	i	?	-5.3%	.	1.0%
O=C(c1cccs1)N1CCN(c2ccc(Cl)cc2)CC1	?	i	i	9.2%	.	0.7%
CCOC(=O)C1CCCN(C2CC(=O)N(c3ccc(C(C)C)cc3)C2=O)C1 (stereo not given)	35.5µM*	i	i	5.6%	-0.3%	-1.0%
CCc1cc(=O)oc2c(C)c3c(cc12)CN(CCc1ccccc1)CO3	25.8%	i	i	.	4.1%	.
CCCC[C@]12Cc3cc(C#N)ccc3C(O1)c1c(cc(C)n(-c3ccccc3)c1=O)O2	.	.	.	.	.	1.0%[15.4 µM]
O=C(CCSCc1cccc(Cl)c1)NCc1ccc(F)cc1Cl	22.4µM*	?	i	.	-1.9%	.
CCCCn1c(CCC(=O)O)ccc1-c1cccs1	17.8µM*	i	i	15.6%	4.0%	0.7%
CCC1CCCCN1C(=O)c1nn(-c2ccc(C)cc2)c(=O)c2c1c1ccccc1n2C (stereo not given)	4.0%	i	?	.	-15.6%	.
NCCCN(Cc1ccc(Cl)cc1)c1ccc(Br)cn1	.	.	.	-11.1%	-5.1%	.
Cc1ccc(C)c(Oc2cc(F)nc(N)n2)c1	?	i	i	-26.6%	17.8µM*	0.5%
COc1cccc(N2CCN(C(=O)c3cc4cc(Cl)ccc4[nH]3)CC2)c1	12.6µM*	i	i	?	-5.6%	1.7%
O=C(Cc1ccc(F)cc1)NCc1nc2cccnc2n1Cc1ccc(F)cc1	1.8%	i	i	.	0.5%	.
CN(C)c1ccc(/C=c2\[nH]c(=O)/c(=C\c3ccc(N(C)C)cc3)[nH]c2=O)cc1	.	.	.	.	2.3%	.
O=C(NC1CCCC1)c1cc(-c2ccccc2)nc2ccccc12	0.0%	i	i	-3.4%	0.3%	0.6%
